Measured values published in PubChem BioAssay (NCI).
This is part of a sample that, as a whole, favours compounds with a hit. Of some 79,000 tested, about 15% had one in any assay. The source made the active and inactive calls. Cut-off read from the data, not from the text of the source: active = growth inhibition above about 70%; inactive = the rest. Residues, ends and D or L forms follow the SMILES beside them. *: point of attachment. Fmoc = O=C(OCC1c2ccccc2-c2ccccc21)*; Boc = CC(C)(C)OC(=O)*

Test: NCI Yeast Anticancer Drug Screen. Data for the rad18 strain (AID 177)
Conditions: S. cerevisiae rad18 mutant growth inhibition; at 1.2 µM; active compounds read high
How it was run: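 Inhibition values reflect reduced yeast growth compared with vehicle-treated controls, using a strain engineered with a DNA damage repair defect.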

SMILES	growth inhibition
CC(C)OP(=O)(OC(C)C)/C(Cl)=N/Nc1ccc([N+](=O)[O-])cc1	29% (inactive)
O=[N+]([O-])c1cc(Cl)ccc1S(=O)(=O)c1ccc(Cl)cc1[N+](=O)[O-]	8% (inactive)
CCCCCCNCCCNc1c2cc(OC)ccc2nc2cccc([N+](=O)[O-])c12	89% (active)
N#CCC(=O)N/N=C(\c1ccccc1)C(c1ccccc1)C1(O)C(=O)Nc2c(Cl)ccc(Cl)c21 (stereo not drawn)	3% (inactive)
CN(C)CCNCCCNc1c2ccccc2nc2cccc([N+](=O)[O-])c12	88% (active)
CCC[CH2][Ge]([CH2]CCC)([CH2]CCC)[O]C(=O)C(O)c1ccccc1 (stereo not drawn)	10% (inactive)
COc1ccc(-c2cc(-c3cc(C)cc(Cl)c3O)nc3[nH]c(=S)[nH]c(=S)c23)cc1	0% (inactive)
O=[N+]([O-])c1ccc(/C=C\c2ccc3c(c2)OCO3)c([N+](=O)[O-])c1	-1% (inactive)
O=C1c2ccccc2N2OC3(N4CCCC4)CCCCC3C12c1ccccc1 (stereo not drawn)	-9% (inactive)
CC(C)OC(=O)NNc1cc(Cl)ccc1Cl	2% (inactive)
Cc1oc2ccccc2c(=O)c1Cn1nnc2ccccc21	-2% (inactive)
CC1(C)OC(=O)C(=Cc2ccc([N+](=O)[O-])s2)C(=O)O1	10% (inactive)
CCN(CC)CCCNc1ccc([N+](=O)[O-])c2nc3ccc(OC)cc3c(NCCCN(CC)CC)c12	0% (inactive)
COc1cccc(/C=C2\S/C(=N/Nc3nc(-c4ccc([N+](=O)[O-])cc4)cs3)NC2=O)c1O	10% (inactive)
OC(Cc1cccc2ccccc12)CN1CCC(c2ccccc2)CC1 (stereo not drawn)	30% (inactive)
C1=CCN([B-](c2ccccc2)[C+]2CCCCC2)C=C1	0% (inactive)
O=[N+]([O-])c1cc[n+]([O-])c(Cl)c1	-25% (inactive)

SMILES	growth inhibition
CCCNC(=O)OCc1c(COC(=O)NCCC)c(-c2ccc(Cl)c(Cl)c2)n2c1CCC2	-35% (inactive)
CC1(C)CC(=O)C(C(=O)Nc2cccs2)=C(O)C1	1% (inactive)
O=C(NO)c1coc2ccccc2c1=O	-2% (inactive)
COc1ccc(C(C)c2cc3c(cc2OCC(C)=O)OCO3)cc1 (stereo not drawn)	-2% (inactive)
O=S(=O)(c1ccccc1)N1CN2CN(C1)CN(S(=O)(=O)c1ccccc1)C2	-18% (inactive)
CC1=NN(C(=O)c2ccccc2O)C(=O)/C1=C/c1ccco1	0% (inactive)
O=C1C=C(Br)C(=O)c2ccccc21	5% (inactive)
C[N+](C)([O-])CCCNc1c2ccccc2nc2cccc([N+](=O)[O-])c12	95% (active)
Cc1cccc2c(NCCCN(C)C)c3c([N+](=O)[O-])ccc(C)c3nc12	96% (active)
OC1(c2ccccc2)C2CC=CC2C1(c1ccccc1)c1ccccc1 (stereo not drawn)	-8% (inactive)
C[n+]1c(-c2ccc(/C=N/NC(=O)c3ccc(C(=O)N/N=C/c4ccc(-c5cn6ccccc6[n+]5C)cc4)cc3)cc2)cn2ccccc21	10% (inactive)
CCN(CC)CCC(=O)Nc1ccc2sc3ccccc3c(=O)c2n1	-5% (inactive)
O=[N+]([O-])c1ccc2nc(=S)[nH]n2c1	-2% (inactive)
O=C(c1ccccc1)[C@H]1Nc2ccc(Cl)cc2[C@H]2OCCC[C@@H]12	-13% (inactive)
COc1cc([N+](=O)[O-])c2ncccc2c1Br	91% (active)
O=S(=O)(c1cccc(C(F)(F)F)c1)N1c2ccccc2-n2cccc2C1c1cccnc1 (stereo not drawn)	-7% (inactive)
CC(C)(C)OC(=O)NCCCCC(NC(=O)C(Cc1c[nH]c2ccccc12)NC(=O)OCC1c2ccccc2-c2ccccc21)C(=O)O (stereo not drawn) (Fmoc-Trp-Lys(Boc)-OH; configuration not given here)	-1% (inactive)

Same assay, conditions: S. cerevisiae rad18 mutant growth inhibition; at 3.7 µM; active compounds read high

SMILES	growth inhibition
CC(C)OP(=O)(OC(C)C)/C(Cl)=N/Nc1ccc([N+](=O)[O-])cc1	28% (inactive)
O=[N+]([O-])c1cc(Cl)ccc1S(=O)(=O)c1ccc(Cl)cc1[N+](=O)[O-]	9% (inactive)
CCCCCCNCCCNc1c2cc(OC)ccc2nc2cccc([N+](=O)[O-])c12	93% (active)
N#CCC(=O)N/N=C(\c1ccccc1)C(c1ccccc1)C1(O)C(=O)Nc2c(Cl)ccc(Cl)c21 (stereo not drawn)	8% (inactive)
CN(C)CCNCCCNc1c2ccccc2nc2cccc([N+](=O)[O-])c12	94% (active)
CCC[CH2][Ge]([CH2]CCC)([CH2]CCC)[O]C(=O)C(O)c1ccccc1 (stereo not drawn)	7% (inactive)
COc1ccc(-c2cc(-c3cc(C)cc(Cl)c3O)nc3[nH]c(=S)[nH]c(=S)c23)cc1	-2% (inactive)
O=[N+]([O-])c1ccc(/C=C\c2ccc3c(c2)OCO3)c([N+](=O)[O-])c1	6% (inactive)
O=C1c2ccccc2N2OC3(N4CCCC4)CCCCC3C12c1ccccc1 (stereo not drawn)	-7% (inactive)
CC(C)OC(=O)NNc1cc(Cl)ccc1Cl	69% (inactive)
Cc1oc2ccccc2c(=O)c1Cn1nnc2ccccc21	-2% (inactive)
CC1(C)OC(=O)C(=Cc2ccc([N+](=O)[O-])s2)C(=O)O1	21% (inactive)
CCN(CC)CCCNc1ccc([N+](=O)[O-])c2nc3ccc(OC)cc3c(NCCCN(CC)CC)c12	0% (inactive)
COc1cccc(/C=C2\S/C(=N/Nc3nc(-c4ccc([N+](=O)[O-])cc4)cs3)NC2=O)c1O	25% (inactive)
OC(Cc1cccc2ccccc12)CN1CCC(c2ccccc2)CC1 (stereo not drawn)	38% (inactive)
C1=CCN([B-](c2ccccc2)[C+]2CCCCC2)C=C1	0% (inactive)
O=[N+]([O-])c1cc[n+]([O-])c(Cl)c1	-21% (inactive)

SMILES	growth inhibition
CCCNC(=O)OCc1c(COC(=O)NCCC)c(-c2ccc(Cl)c(Cl)c2)n2c1CCC2	-29% (inactive)
CC1(C)CC(=O)C(C(=O)Nc2cccs2)=C(O)C1	1% (inactive)
O=C(NO)c1coc2ccccc2c1=O	-3% (inactive)
COc1ccc(C(C)c2cc3c(cc2OCC(C)=O)OCO3)cc1 (stereo not drawn)	2% (inactive)
O=S(=O)(c1ccccc1)N1CN2CN(C1)CN(S(=O)(=O)c1ccccc1)C2	-14% (inactive)
CC1=NN(C(=O)c2ccccc2O)C(=O)/C1=C/c1ccco1	17% (inactive)
O=C1C=C(Br)C(=O)c2ccccc21	11% (inactive)
C[N+](C)([O-])CCCNc1c2ccccc2nc2cccc([N+](=O)[O-])c12	96% (active)
Cc1cccc2c(NCCCN(C)C)c3c([N+](=O)[O-])ccc(C)c3nc12	96% (active)
OC1(c2ccccc2)C2CC=CC2C1(c1ccccc1)c1ccccc1 (stereo not drawn)	-4% (inactive)
C[n+]1c(-c2ccc(/C=N/NC(=O)c3ccc(C(=O)N/N=C/c4ccc(-c5cn6ccccc6[n+]5C)cc4)cc3)cc2)cn2ccccc21	17% (inactive)
CCN(CC)CCC(=O)Nc1ccc2sc3ccccc3c(=O)c2n1	-4% (inactive)
O=[N+]([O-])c1ccc2nc(=S)[nH]n2c1	0% (inactive)
O=C(c1ccccc1)[C@H]1Nc2ccc(Cl)cc2[C@H]2OCCC[C@@H]12	-11% (inactive)
COc1cc([N+](=O)[O-])c2ncccc2c1Br	93% (active)
O=S(=O)(c1cccc(C(F)(F)F)c1)N1c2ccccc2-n2cccc2C1c1cccnc1 (stereo not drawn)	7% (inactive)
CC(C)(C)OC(=O)NCCCCC(NC(=O)C(Cc1c[nH]c2ccccc12)NC(=O)OCC1c2ccccc2-c2ccccc21)C(=O)O (stereo not drawn) (Fmoc-Trp-Lys(Boc)-OH; configuration not given here)	-2% (inactive)
